Shown are actives, neighbours in structure and some others; about 9.2% of the full set was active somewhere.
ELG1 DNA repair: qHTS screen for small molecules that inhibit ELG1-dependent DNA repair in human embryonic kidney (HEK293T) cells expressing luciferase-tagged ELG1. HEK293T ELG1-luciferase reporter, luminescence, 16 h; DNA damage induced by 5-fluorouridine. Potency, µM (titrated, usually from 46.1 µM), most hits filed as inhibitors. 330,000 tested, 2.3% active; further: nearly all actives have a fitted effect of over 55% in size
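Quantitative HTS, concentration-response format. 2,000 cells/well co-treated with 5-fluorouridine and compound, 16 hr in 5% CO2 at 37 °C; ONE-Glo luminescence read after 30 min.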
Rab9 prom act: qHTS Assay for Rab9 Promoter Activators; Huh7 Rab9 promoter-luciferase reporter, luminescence, 24 h; Potency, µM (top dose mostly 9.22 µM), usual class: activators; 320,000 tested, 2.8% active; further: nearly all actives have a fitted effect of over 60% in size
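Huh7 cells stably carrying Rab9 promoter–luciferase reporter, plated 1500 cells/well, compound added after 2 h and incubated 24 h at 37 °C; luciferase luminescence then read after 10 min with detection reagent.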
ELG1 genotoxic: qHTS screen for small molecules that induce genotoxicity in human embryonic kidney (HEK293T) cells expressing luciferase-tagged ELG1; HEK293T ELG1-luciferase reporter, luminescence, 16 h; Potency, µM (doses to about 46 µM), actives largely listed as activators; 330,000 tested, 1.3% active; AID 504466, 2011; further: nearly all actives have a fitted effect of over 60% in size
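HEK293T cells expressing luciferase-tagged ELG1 were treated with compound or DMSO for 16 hr at 37°C. Luciferase activity was then read after 30 min with ONE-Glo at room temperature; rising signal flags genetic stress.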
NPC1 promoter act: qHTS Assay for NPC1 Promoter Activators; Huh7 NPC1 promoter luciferase reporter, 24 h; Potency, µM (highest dose often 9.22 µM), usual class: activators; 320,000 tested, 2.4% active; AID 485313, 2010; further: nearly all actives have a fitted effect of over 60% in size
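Luminescence from an NPC1 promoter-driven luciferase reporter in stably transfected Huh7 cells was measured after 24 h compound treatment at 37 °C, followed by 10 min ambient incubation with luciferase detection reagent.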
SMN2 splice enh: qHTS Assay for Enhancers of SMN2 Splice Variant Expression. HEK293 SMN2-luciferase splicing reporter, luminescence, 30-36 h. Potency, µM (series often up to 46.1 µM), hits mostly activators. 210,000 tested, 2.8% active; further: nearly all actives have a fitted effect of over 55% in size
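HEK293 cells carry an SMN2 minigene-luciferase reporter in which exon 7 inclusion puts luciferase in frame. Cells were seeded at 2000 cells/well, attached for 10-12 hours, then exposed to compounds for 30-36 hours at 37C before ONE-Glo luminescence.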
FLuc counter: qHTS profiling assay for firefly luciferase inhibitor/activator using purifed enzyme and Km concentrations of substrates (counterscreen for miR-21 project); purified FLuc, Km substrates, luminescence inhibition; Potency, µM (series often up to 57.5 µM), hits mostly inhibitors; Luciferin 4-monooxygenase (Photinus pyralis), P08659; 360,000 tested, 6.9% active; AID 588342, 2011; further: nearly all actives have a fitted effect of over 55% in size
Target sequence (P08659 whole entry, looked up): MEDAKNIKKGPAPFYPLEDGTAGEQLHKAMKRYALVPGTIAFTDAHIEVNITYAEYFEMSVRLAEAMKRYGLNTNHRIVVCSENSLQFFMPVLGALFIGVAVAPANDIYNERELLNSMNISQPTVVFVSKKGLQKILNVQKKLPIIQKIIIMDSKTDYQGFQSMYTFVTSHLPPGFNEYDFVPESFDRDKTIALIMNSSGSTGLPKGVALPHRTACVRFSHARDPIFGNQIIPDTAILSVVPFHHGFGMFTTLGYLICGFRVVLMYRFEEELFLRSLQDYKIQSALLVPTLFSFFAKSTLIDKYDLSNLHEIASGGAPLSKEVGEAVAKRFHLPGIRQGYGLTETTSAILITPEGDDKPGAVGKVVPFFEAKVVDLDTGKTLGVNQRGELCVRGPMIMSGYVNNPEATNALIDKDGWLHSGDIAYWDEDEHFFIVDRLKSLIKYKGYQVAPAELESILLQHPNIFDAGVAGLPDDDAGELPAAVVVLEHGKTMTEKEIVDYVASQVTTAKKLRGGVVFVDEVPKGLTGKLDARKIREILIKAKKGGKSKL
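Biochemical qHTS of compounds, final roughly 60 µM downward over six points, against 10 nM purified firefly luciferase using Km concentrations of substrates (10 uM D-luciferin, 10 uM ATP) in Tris acetate pH 7.5 buffer; luminescence output.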
Numbers stand for hits; n = inactive; u = inconclusive; x = no result shown; [ ] = another dose, or the depositor's remark. The call rests on the fitted dose curve; in most records, active means well fitted curve in the direction sought with a large enough effect; inconclusive means small, poorly fitted or top-dose-only effect, or another doubt; inactive means no such curve, though single readings can be large; an effect the other way counts as inactive or inconclusive.

SMILES | ELG1 DNA repair | Rab9 prom act | ELG1 genotoxic | NPC1 promoter act | SMN2 splice enh | FLuc counter
CCNC(=S)NNC(=O)c1csc(C(C)C)c1 | u | u | n | n | 11.2µM | n
O=C(/C=C/c1ccc(Cl)c(Cl)c1)NC1=NCCS1 | u | 2.24µM | n | 2.82µM | n | u
CC1CCN(C(=O)c2ccc(NS(=O)(=O)c3ccccc3)cc2)CC1 | n | n | n | n | x | n
CC(=O)Nc1sc(N/N=C\c2ccco2)nc1-c1cccs1 | n | n | n | n | n | 17µM
COc1cccc(/C=C2\SC(=S)N(c3cccnc3)C2=O)c1OC | n | n | n | n | n | 2.4µM
COc1ccc2nc(-c3ccccn3)[nH]c2c1 | u | 2µM | 5.2µM | 1.3µM | x | 6.7µM
CC1CCN(C(=O)COC(=O)c2ccc(Br)o2)CC1 | u | n | u | n | n | 24µM
CC(=O)Nc1cccc(-c2csc(Nc3ncccn3)n2)c1 | u | 1.6µM | u | 3.2µM | 3.5µM | 2.1µM
CCOC(=O)c1ccccc1NC(=O)c1sc2ncn(Cc3cccc(F)c3)c(=O)c2c1C | x | x | x | x | x | n
COc1ccc(S(=O)(=O)N2CCOCC2)cc1NC(=O)/C=C/c1ccccc1 | n | n | n | n | x | n
O=C(O)c1ccccc1C(=O)c1ccc(-c2ccccc2)cc1 | u | n[1.84 µM] | n | n | x | 21µM
O=C(NCc1ccccc1)c1cccc(COc2ccc3c(c2)CCC3)c1 | u | 0.35µM | 0.65µM | 0.35µM | 1.3µM | 1.3µM
CC(C)(C)Nc1nc(-c2ccc3c(c2)CCN3C(=O)C2CC2)cs1 | u | u | u | 1.8µM | x | 3µM
CCOc1ccc(C(=O)OCC(=O)NC(C)C)cc1 | n | n | n | n | n | n
CC(=O)c1cccc(NC(=S)NC(=O)c2ccccc2Cl)c1 | n | n | n | n | n | u
COc1ccc([N+](=O)[O-])cc1NCC(=O)Nc1cc(S(=O)(=O)N2CCCCC2)ccc1C | u | n | n | n | x | n
Cc1ccc2nsnc2c1NS(=O)(=O)c1c(C)ccc2nsnc12 | n | n | n | n | n | n
COc1ccc(NC(=O)c2cc(-c3ccccc3F)no2)cc1 | x | x | x | x | x | n
c1ccc2sc(SCc3ccc(-c4nnco4)cc3)nc2c1 | u | 3.2µM | u | 1.4µM | 13µM | 4.8µM
CC(=O)Nc1ccc(S(=O)(=O)Oc2ccccc2N2CCCCC2)cc1 | 8.2µM | n | n | n | x | n
O=C(COC(=O)CNC(=O)c1ccc(Cl)cc1Cl)NCC1CCCO1 (centres undefined) | n | n | n | n | x | n
COc1ccccc1NC(=S)N(Cc1ccco1)Cc1cc2cc(C)c(C)cc2[nH]c1=O | u | n | n | n | n | n
COC(=O)Cc1nnc(NC(=O)c2ccccc2)s1 | n | n | n | n | x | n
O=C1C=C(c2ccc(F)cc2OCc2ccccc2)C[C@@H](c2ccc(Cl)cc2)C1 | n | n | n | n | x | n
C/C(=C\c1ccccc1)C(=O)Nc1ccc(Cl)cn1 | u | 0.79µM | 9.2µM | 1.8µM | x | u
SMILES | ELG1 DNA repair | Rab9 prom act | ELG1 genotoxic | NPC1 promoter act | SMN2 splice enh | FLuc counter
CC(=O)NNc1nc(-c2ccc(NC(C)=O)cc2)cs1 | n | n | n | n | n | n
CCOC(=O)/C(C#N)=C/Nc1ccsc1C(C)=O | u | n | n | n | x | u
Cc1cccc(C(=O)O/N=C/c2c(Cl)n(C)c3ccccc23)c1 | n | n | n | n | n | u
Cc1ccc(-c2onc3ccc(Br)cc23)cc1 | n | n | n | n | x | u
COc1ccc(C(=O)NC(=S)Nc2nc(C)cc(C)n2)cc1Br | n | u | n | u | x | 15.1µM
Cc1cccc2c3nc4ccccc4nc3n(CCCN3C(=O)c4ccccc4C3=O)c12 | n | n | n | n | n | n
CCOC(=O)c1cc(-c2ccc3c(c2)OCCO3)n[nH]1 | u | 1.6µM | u | 3.2µM | x | 2.4µM
CC/C(=N\NC(=O)c1cc(C2CC2)[nH]n1)c1ccccc1 | u | u | u | 3.5µM | x | 13µM
COc1ccc(C(=O)COC(=O)COc2cc(C)cc(C)c2)cc1 | n | n | n | n | x | u
CC(C)(C)c1cc(-c2csc(Nc3ccccc3)[n+]2Cc2ccc(C(=O)O)cc2)cc(C(C)(C)C)c1O | 16µM | n | n | n | x | n
COc1ccc(NC(=S)NNc2ccc(C(=O)O)cc2)cc1 | u | n | u | n | x | u
Cc1ccc(C(=O)Nc2nnc(C)s2)o1 | u | n | n | n | n | n
O=C(Nc1ccc2c(c1)OCCO2)Nc1ccc2c(c1)OCO2 | u | 0.1µM | u | 0.4µM | 2.5µM | 0.95µM
CC(=O)c1ccc(NC(=O)CC(C)S(=O)(=O)c2ccc3c(c2)CCN3C(C)=O)cc1 (centres undefined) | n | n | n | n | x | n
Cc1cc(N)c2cc(OCCOc3ccc4nc(C)cc(N)c4c3)ccc2n1 | x | x | x | x | n[9.22 µM] | x
Cc1nc(S/C(=C/c2ccc(-c3ccc(C(=O)O)cc3)o2)C(=O)O)n[nH]1 | n | n | n | n | x | u
O=C1ON=C(c2ccc([N+](=O)[O-])cc2)/C1=C/c1ccccc1O | n | n | n | n | x | u
CCOC(=O)C(=O)Nc1ccc(Oc2ccccc2)cc1 | n | n | n | n | n | 15µM
CC(C)Sc1nc2sc(-c3ccccc3)cc2c(=O)n1N | n | n | n | n | n | n
Cc1ccccc1OCc1nnc(SCC(=O)Nc2ccc3c(c2)oc2ccccc23)n1C | n | n | u | n | u | n
CCOC(=O)c1cccc(NC(=O)CSc2nc3cc4ccccc4cc3[nH]2)c1 | x | x | x | x | u | n
Cc1ccc(NC(=O)COc2coc(CN3CCc4ccccc43)cc2=O)cc1Cl | n | n | n | n | x | n
N#Cc1c(N)nc2c(c1-c1ccncc1)CCCCC2 | n | n | n | n | n | n
O=C(Cc1ccc2c(c1)OCO2)NN=Cc1ccc([N+](=O)[O-])o1 | 16µM | x | n | x | x | x
C=CCn1cccc(C(=O)Nc2cc(OC)cc(OC)c2)c1=O | n | n | n | n | n | u
SMILES | ELG1 DNA repair | Rab9 prom act | ELG1 genotoxic | NPC1 promoter act | SMN2 splice enh | FLuc counter
FC(F)(F)Oc1ccc(Nc2nc3ccccc3o2)cc1 | u | u | u | 2.5µM | u | 8.5µM
O=C(Oc1ccc2c(c1)OCC2=O)c1ccccc1 | n | n | n | n | n | 27µM
COc1ccc(NC(=O)c2ccc(COc3ccc(C)cc3)o2)cc1 | n | n | n | n | x | 10.7µM
Cc1cc(=O)oc2cc(NC(=O)c3cccc(Br)c3)ccc12 | u | u | n | u | x | n
Cc1csc2c(N3CCN(C(=O)Nc4ccccc4)CC3)ncnc12 | u | n | n | n | x | u
Cc1cc(NCCOCCO)n2ncc(-c3ccc(Cl)cc3)c2n1 | u | 0.89µM | u | 1.3µM | 10µM | 1.3µM
